According to PubChem BioAssay (NCATS):
Inconclusive results are not listed. The source made the active and inactive calls. Calls follow the shape of the dose curve; as a rule, active = well fitted inhibition curve with a large enough effect; inconclusive = small, poorly fitted or top-dose-only effect; inactive = flat fitted curve, though single readings scatter.

Assays:
Assay in all cases: qHTS profiling for inhibitors of Plasmodium falciparum proliferation (AID 504749); also: nearly all actives have a fitted effect of over 60% in size
Conditions in all cases: P. falciparum in erythrocytes, SYBR Green DNA, 72 h; series mostly up to 28.7 µM
AA1029 = test system: AA1029
In short: (§1)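 SYBR Green fluorescence (ex 485 nm, em 535 nm) reports parasite DNA after 72 h compound exposure of infected red cells at 0.3% parasitemia, 2.5% hematocrit; signal normalized to 0.29 uM artemisinin and vehicle wells.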

AS120 = test system: AS120
In short: as §1

ATS189 = test system: ATS189
In short: as §1

ATS95 = test system: ATS95
In short: as §1

C2A = test system: C2A
In short: as §1

CP185 = test system: CP185
In short: as §1

CP191 = test system: CP191
In short: as §1

CP192 = test system: CP192
In short: as §1

CP194 = test system: CP194
In short: as §1

CP201 = test system: CP201
In short: as §1

Measured: Potency

CCC(N)Cc1c[nH]c2ccccc12 (stereo not given)
inactive: AA1029 | AS120 | ATS189 | ATS95 | C2A | CP185 | CP191 | CP192 | CP194 | CP201

CCC(C)(S(=O)(=O)CC)S(=O)(=O)CC
inactive: AA1029 | AS120 | ATS189 | ATS95 | C2A | CP185 | CP191 | CP192 | CP194 | CP201

CC[N+](C)(CC)CCOC(=O)C(O)(c1ccccc1)c1ccccc1
inactive: AA1029 | AS120 | ATS189 | ATS95 | C2A | CP185 | CP191 | CP192 | CP194 | CP201

O=[N+]([O-])c1cc(I)c(O)c(I)c1
inactive: AA1029 | AS120 | ATS189 | ATS95 | C2A | CP185 | CP191 | CP192 | CP194 | CP201

CNC(C)C(O)c1ccc(O)cc1 (stereo not given)
inactive: AA1029 | AS120 | ATS189 | ATS95 | C2A | CP185 | CP191 | CP192 | CP194 | CP201

CC(=O)OO
inactive: AA1029 | AS120 | ATS189 | ATS95 | C2A | CP185 | CP191 | CP192 | CP194 | CP201

O=C1CCO1
inactive: AA1029 | AS120 | ATS189 | ATS95 | C2A | CP185 | CP191 | CP192 | CP194 | CP201

Clc1ccccc1Cl
inactive: AA1029 | AS120 | ATS189 | ATS95 | C2A | CP185 | CP191 | CP192 | CP194 | CP201

O=C(NCNC(=O)NC1C(=O)NC(=O)N1CO)NC1C(=O)NC(=O)N1CO (stereo not given)
inactive: AA1029 | AS120 | ATS189 | ATS95 | C2A | CP185 | CP191 | CP192 | CP194 | CP201

CCC1C(C)=NN=C(c2ccc(OC)c(OC)c2)c2cc(OC)c(OC)cc21 (stereo not given)
inactive: AA1029 | AS120 | ATS189 | ATS95 | C2A | CP185 | CP191 | CP192 | CP194 | CP201

C=CCN1CCC23c4c5ccc(O)c4O[C@H]2C(=O)CC[C@@]3(O)C1C5 (stereo not given in full)
inactive: AA1029 | AS120 | ATS189 | ATS95 | C2A | CP185 | CP191 | CP192 | CP194 | CP201

[O]=[Cr](=[O])([OH])[O][Cr](=[O])(=[O])[OH]
inactive: AA1029 | AS120 | ATS189 | ATS95 | C2A | CP185 | CP191 | CP192 | CP194 | CP201

COCC(C)N(C(=O)CCl)c1c(C)csc1C (stereo not given)
inactive: AA1029 | AS120 | ATS189 | ATS95 | C2A | CP185 | CP191 | CP192 | CP194 | CP201

O=C(O)C(Cl)(Cl)Cl
inactive: AA1029 | AS120 | ATS189 | ATS95 | C2A | CP185 | CP191 | CP192 | CP194 | CP201

ClCC1CO1 (stereo not given)
inactive: AA1029 | AS120 | ATS189 | ATS95 | C2A | CP185 | CP191 | CP192 | CP194 | CP201

CCCCCCCCCC(=O)O[C@H]1CC[C@H]2[C@@H]3CCC4=CC(=O)CC[C@]4(C)[C@H]3CC[C@]12C
inactive: AA1029 | AS120 | ATS189 | ATS95 | C2A | CP185 | CP191 | CP192 | CP194 | CP201

Oc1cc(Cl)c(Cl)cc1Cl
inactive: AA1029 | AS120 | ATS189 | ATS95 | C2A | CP185 | CP191 | CP192 | CP194 | CP201

CC(=O)O[C@H]1CC[C@H]2[C@@H]3CCC4=CC(=O)CCC4=C3C=C[C@]12C
inactive: AA1029 | AS120 | ATS189 | ATS95 | C2A | CP185 | CP191 | CP192 | CP194 | CP201

CC(C)CCON=O
inactive: AA1029 | AS120 | ATS189 | ATS95 | C2A | CP185 | CP191 | CP192 | CP194 | CP201

CC(C)(O)C1C2OC(=O)C1C1(O)CC3OC34C(=O)OC2C14C (stereo not given)
inactive: AA1029 | AS120 | ATS189 | ATS95 | C2A | CP185 | CP191 | CP192 | CP194 | CP201

O=C(NC(=O)c1c(F)cccc1F)Nc1ccc(Cl)c(Oc2ncc(C(F)(F)F)cc2Cl)c1
inactive: AA1029 | AS120 | ATS189 | ATS95 | C2A | CP185 | CP191 | CP192 | CP194 | CP201

CCCC(C)(COC(N)=O)COC(=O)NC1CC1 (stereo not given)
inactive: AA1029 | AS120 | ATS189 | ATS95 | C2A | CP185 | CP191 | CP192 | CP194 | CP201

CN1c2ccccc2C(NCCCCCCC(=O)O)c2ccc(Cl)cc2S1(=O)=O (stereo not given)
inactive: AA1029 | AS120 | ATS189 | ATS95 | C2A | CP185 | CP191 | CP192 | CP194 | CP201
